# TDP43 rescue: TDP-43 toxicity inhibition in yeast | Potency, µM (top dose mostly 46.1 µM), without a hit: at the top dose growth rescue (activation), most hits filed as activators | hit rate 1.8% among 410,000 | TDP-43 expressing yeast growth rescue, BacTiter-Glo, 24 h | AID 652104; further: % of control where 0% means no effect; nearly all actives have a fitted effect of over 50% in size
#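 Growth rescue of TDP-43-toxic yeast measured as ATP luminescence (BacTiter-Glo). Cells grown to mid-log in raffinose, induced in galactose at OD600=0.02, exposed to compound 24 hr at 30 deg C.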
# FUS suppressor: FUS proteinopathy suppression in yeast. S. cerevisiae FUS-expressing, growth rescue, OD600, 24 h. Potency, µM (highest dose often 76.6 µM), hits mostly activators. hit rate 0.24% among 390,000. AID 1347120;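 further: plate controls were DMSO vehicle for no effect and reference control for full effect; nearly all actives have a fitted effect of over 55% in size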
#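 Quantitative HTS measuring growth restoration of FUS-toxic yeast. Galactose-induced cells (OD 0.005) were exposed 24hr at 30C to compounds at several concentrations, then absorbance at 600 nm was recorded.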
# Abeta rescue: compounds reversing amyloid beta toxicity in yeast. yeast expressing A-beta42, growth rescue, OD600, 48 h; response scale: 0% DMSO, 100% iron-clioquinol control. Potency, µM (top dose mostly 46.1 µM), usual class: activators. hit rate 0.063% among 410,000; further: nearly all actives have a fitted effect of over 55% in size
#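 Yeast growth medium received pinned compounds, then yeast cells expressing toxic A-beta were added; plates incubated at 30 C for 48 hr. Growth read as absorbance at 600 nm, normalized to DMSO and equimolar FeCl3 plus clioquinol controls.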
# GRP78 ERSR act: induces the endoplasmic reticulum stress response in human glioma cells. U87-MG GRP78 promoter luciferase reporter, 16 h. Potency, µM, inactives show at the top dose activation, actives largely listed as activators. hit rate 0.02% among 420,000. AID 602332; further: series mostly up to about 76 µM; % of control where 0% means no effect; nearly all actives have a fitted effect of over 35% in size
#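 ERSR induction read as luciferase luminescence (Bright-Glo, 10 min at room temperature) in stably transfected human U87-MG glioma cells exposed to compounds for 16 h, using GRP78 as sensor.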
# MBNL1-CUG inh: inhibitors of human MBNL1 binding to CUG repeat RNA | Q9NR56 | TR-FRET MBNL1-His/biotin-(CUG)12 binding, 665/545 ratio | Potency, µM (doses to about 57.5 µM), for the others: at the highest dose activity change, negative = inhibition, most hits filed as inhibitors | hit rate 0.036% among 280,000; active means well fitted inhibition curve with a large enough effect in the signal ratio, with a control signal flat, not every such curve was filed as active; inconclusive means small, poorly fitted or top-dose-only effect, or effect the other way, or a change in a side signal; inactive means no such curve, though single readings can be large or run the other way; the % refers to the signal ratio; further: on the % scale 0 is the no-effect control and ±100 the full control effect
# Target sequence (Q9NR56 whole entry, looked up): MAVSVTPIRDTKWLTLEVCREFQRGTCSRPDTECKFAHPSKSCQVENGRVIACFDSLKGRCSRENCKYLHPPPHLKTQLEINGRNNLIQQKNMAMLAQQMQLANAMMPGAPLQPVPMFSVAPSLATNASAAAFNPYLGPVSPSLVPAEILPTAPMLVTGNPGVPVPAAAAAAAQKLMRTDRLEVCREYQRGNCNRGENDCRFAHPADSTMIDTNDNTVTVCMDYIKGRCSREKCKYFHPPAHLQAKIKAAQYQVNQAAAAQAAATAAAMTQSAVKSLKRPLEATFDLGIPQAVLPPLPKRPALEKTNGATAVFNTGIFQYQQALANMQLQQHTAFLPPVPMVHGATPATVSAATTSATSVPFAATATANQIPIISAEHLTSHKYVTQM
#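 TR-FRET between His-tagged MBNL1 and biotin-(CUG)12 RNA, detected with Tb anti-His antibody (0.055 ng/ul) and streptavidin-XL665 (5 nM), 60 min at room temperature. Compounds titrated 92 nM to 58 uM; 665/545 nm ratio normalized to buffer and complex controls.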
# aSyn rescue: alpha-synuclein toxicity inhibition in yeast. hit rate 0.14% among 370,000. Yeast expressing alpha-synuclein, growth rescue, BacTiter-Glo, 24 h. Potency, µM (doses to about 46.1 µM), without a hit: at the top dose growth rescue (activation), usual class: activators; further: % of control where 0% means no effect; nearly all actives have a fitted effect of over 65% in size
#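 Galactose-induced alpha-syn yeast (OD600=0.02, raffinose-pregrown) + pinned cpd, 24 hr, 30 deg C; growth by BacTiter-Glo luminescence. Growth restoration scores as activation.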
# Active calls of the source: *; i = inactive; ? = inconclusive; · = no result shown; [ ] = another dose, or the depositor's remark. Only some compounds are listed: those with a hit (about 2% of all), similar ones and a draw of the others. Unless noted, the call rests on the fitted dose curve; in most records, active means well fitted curve in the direction sought with a large enough effect; inconclusive means small, poorly fitted or top-dose-only effect, or another doubt; inactive means no such curve, though single readings can be large; an effect the other way counts as inactive or inconclusive. Potency means the concentration at half of the fitted maximal effect.
SMILES,TDP43 rescue,FUS suppressor,Abeta rescue,GRP78 ERSR act,MBNL1-CUG inh,aSyn rescue
Cc1ccccc1C(=O)Nc1ccccc1C(=O)NCc1ccccc1,11µM*,i,i,-3%,-14%,-14%
CCOc1ccc(Nc2nc3ccccc3n3c(CC)nnc23)cc1,25µM*,i,i,-5%,·,·
S=C1NC(c2cccs2)=CC(c2ccc(Br)cc2)N1 (configuration not stated),20µM*,·,i,-3%,6%,-6%
N#Cc1cccc(Cn2ccc3ccc(-c4ccc5ccn(Cc6cccc(C#N)c6)c5c4)cc32)c1,·,i,·,·,·,·
COc1ccc(-c2nc(C)c(CCNC(=O)c3cccs3)s2)cc1OC,22µM*,i,i,1%,·,-15%
Cc1c(C(=O)Nc2ccc(F)cc2F)nnn1-c1ccccc1Br,32µM*,i,i,0%,·,·
CCOC(=O)C1=C(c2ccccc2)Nc2ncnn2C1c1ccc(C(=O)O)cc1 (configuration not stated),2%,i,i,-3%,-11%,0%
C[C@@H]1C(=O)N2N=Cc3cc4ccccc4cc3[C@H]2N2N=Cc3cc4ccccc4cc3[C@@H]12,·,i,·,·,·,·
COc1cccc(C2(CC(=O)N3CCN(c4nonc4C)CC3)CC(=O)N(C3CCCC3)C2=O)c1 (configuration not stated),·,·,·,0%,·,·
NC(=O)[C@@H]1CCCN1C(=O)CC1(c2cccc(F)c2)CC(=O)N(C2CCCC2)C1=O (some centres not stated),·,·,·,-3%,·,·
CC1(C(=O)Nc2cccc(C#N)c2)CCN1C(=O)C/C=C/c1ccccc1 (configuration not stated),0%,?,i,0%,·,-1%
N#CC1(c2ccccc2)CCCN1C(=O)c1ccccc1Cl (configuration not stated),20%,i,i,-3%,-2%,5%
COc1cc(/C=C/C(=O)c2ccc3c(c2)OCCO3)cc(Br)c1OCC(=O)N(C)C,25µM*,?,i,-18%,-3%,11%
Cc1ccc(C)c(N2CCN(C(=O)c3ccc4nsnc4c3)CC2)c1,11µM*,i,i,-5%,?,4%
Cc1ccc(CNc2cc(C)nc3nc(-c4ccc(C)cc4)nn23)cc1,24%,i,i,1%,·,-1%
CC(C)CN1CN2Cc3cc(F)ccc3C2CS1(=O)=O (configuration not stated),·,i,·,·,·,·
Cc1ccc2nc(NC(=O)c3ccccn3)sc2c1,10µM*,i,i,-11%,32%,7.1µM*
Cc1c(C(=O)N2CCCCC2C)sc2ncnc(N3CCc4ccccc4C3)c12 (configuration not stated),?,i,i,5%,9%,1%
COC(=O)c1ccc(CSc2nnc3ccc4ccccc4n23)cc1,35µM*,i,i,-4%,·,·
Cc1ccc2nc(-c3ccccc3)c(CN3CCN(c4ccccc4F)CC3)n2c1,6%,i,i,-7%,·,9%
O=C1CN(C(=O)COc2ccc(Cl)cc2Cl)C(c2ccccc2)c2cc(F)ccc2N1 (configuration not stated),7%,32µM*,i,-6%,·,·
O=C(COC(=O)Cc1c(Cl)cccc1Cl)NC1CCCC1,20µM*,i,i,0%,·,12%
Nc1ncnc2nc(-c3ccc(N4CCOCC4)nc3)cc(-c3cccc(Br)c3)c12,·,·,·,-4%,·,21µM*
O=C(O)c1cccc(N2C(=O)CSC2=S)c1,?,i,i,-9%,3%,35µM*
CCOC(=O)C1CCN(C(=O)C2CCN(S(=O)(=O)c3ccc4ccccc4c3)CC2)CC1,-22%,·,i,1%,6%,0%
SMILES,TDP43 rescue,FUS suppressor,Abeta rescue,GRP78 ERSR act,MBNL1-CUG inh,aSyn rescue
CCCCNC(=O)C1(C(=O)C2CC2)CC(C(=O)OCC)=NO1 (configuration not stated),·,i,·,·,·,·
Cc1ccc(-c2cc(C(=O)N=Nc3c(O)[nH]c4ccccc34)[nH]n2)cc1C,·,i,·,·,·,·
COC(=O)C1CCN(Cc2ccc3c(c2)CN(C(=O)c2cc(-c4ccc(C)o4)[nH]n2)CCO3)CC1,·,·,·,-4%,·,·
CCCCc1ccc(NC(=O)CC(C)(C)C)cc1,20µM*,i,i,5%,-13%[11.5 µM],2%
COc1ccc2c(c1)OC[C@H]1[C@H]2N2C(=O)CN(CCc3c[nH]c4ccccc34)C(=O)[C@@]2(C)[C@H]1c1ccccc1,-7%,22µM*,i,-3%,·,-1%
N/C(=N\OC(=O)c1ccc(F)cc1)c1ccc(Br)cc1,3.2µM*,i,i,0%,-5%,-12%
Cc1c(NS(=O)(=O)c2ccc3c(c2)OCCO3)cccc1-c1nc2cccnc2s1,35µM*,i,i,-3%,?,?
O=C(NCCc1ccccn1)C1CC12CCN(C(=O)c1ccccc1Cl)CC2 (configuration not stated),·,·,·,-5%,·,·
S=C(NCc1ccco1)N/N=C/c1ccc(Cl)cc1,22µM*,·,i,2%,5%,2%
O=C(CCc1ccccc1-c1ccccc1CCNC(=O)COCc1ccccc1)NCc1ccccc1,·,i,·,·,·,·
CCCc1nc(SCC(=O)Nc2nc3c(s2)CCCC3)c2ccccc2n1,1%,?,i,-3%,-16%,-9%
Cn1c(N)c(C(=O)COC(=O)C2CCC(C(C)(C)C)CC2)c(=O)n(C)c1=O (configuration not stated),35µM*,i,i[9.22 µM],-3%,-3%,3%
O=C(Nc1ccc(F)cc1)Nn1cnnc1,-3%,i,i,-4%,-23%,1%
O=C(c1ccco1)N(Cc1ccc([N+](=O)[O-])cc1)c1ccc(Cl)cc1,22µM*,i,i,-4%,?,10%
O=C(Nc1ccccc1Cl)C1C(c2ccccc2)C1(Cl)Cl (configuration not stated),13µM*,i,i,-2%,8%,4%

# Bioassay records deposited in PubChem BioAssay by National Center for Advancing Translational Sciences (NCATS).
